# dFosB act: activators of mouse delta FosB homodimer; activation, % at 25 µM; purified delta FosB, TAMRA-CDK5 oligo fluorescence polarization; percent of positive-control signal above neutral wells; P13346; 340,000 tested, 0.99% active;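 active = mean activation above about 17%, with every replicate also reaching it, limit read from the data, passing the limit was not always enough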
# Target sequence (P13346 whole entry, looked up): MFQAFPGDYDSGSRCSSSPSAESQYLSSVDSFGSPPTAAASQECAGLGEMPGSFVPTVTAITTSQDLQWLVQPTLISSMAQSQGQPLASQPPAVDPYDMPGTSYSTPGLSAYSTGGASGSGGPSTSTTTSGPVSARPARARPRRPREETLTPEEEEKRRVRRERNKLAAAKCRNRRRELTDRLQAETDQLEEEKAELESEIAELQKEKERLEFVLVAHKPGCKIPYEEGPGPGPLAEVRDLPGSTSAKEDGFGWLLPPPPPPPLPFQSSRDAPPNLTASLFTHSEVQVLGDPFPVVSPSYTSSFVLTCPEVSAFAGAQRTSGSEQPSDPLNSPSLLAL
# SIRT5 block: sirtuin-5 (human) deacylase inhibition; 330,000 tested, 1.1% active; Q9NXA8; Purified SirT5, succinyl-peptide AMC, trypsin-coupled fluorescence; inhibition, % at 15 µM; in the data active = inhibition above about 15%
# FGF22 binding: FGF22 (human) thermal shift binding | Q9HCT0 | recombinant FGF22 thermal shift, SYPRO orange fluorescence; percent of sucrose octasulfate shift, DMSO zero | activity (Tm shift, normalised), % at 9.99 µM | 340,000 tested, 1.5% active | AID 651658;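 active = mean Tm shift, scaled 0 neutral to 100 positive control, at about 1.3% or above, every replicate too, limit read from the data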
# Target sequence (Q9HCT0 whole entry, looked up): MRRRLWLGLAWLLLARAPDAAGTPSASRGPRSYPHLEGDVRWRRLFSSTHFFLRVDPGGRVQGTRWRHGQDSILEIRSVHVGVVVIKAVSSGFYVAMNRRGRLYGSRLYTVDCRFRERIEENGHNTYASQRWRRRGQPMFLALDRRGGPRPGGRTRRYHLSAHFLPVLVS
# PvdQ inh: blocks Pseudomonas aeruginosa PvdQ acylase activity. purified PvdQ acylase, fluorescence plate reader. inhibition, % at 10 µM. 340,000 tested, 0.063% active; in the data active = inhibition above about 30%, passing the limit was not always enough;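 note: 0% = vehicle neutral wells and 100% = reference inhibitor wells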
# CDK5 inh: inhibitors of human CDK5/p35 kinase; Q00535+Q15078; Recombinant CDK5/p35, ADP-Glo luminescence, 60 min; inhibition, % at 10 µM; 330,000 tested, 0.01% active;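 active = highest replicate inhibition of at least 50% and at least 75% of replicates reaching 50%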;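 note: plate controls were DMSO neutral control for no effect and GW8510 at 10 µM for full effect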
# PglD DTNB: inhibitors of Campylobacter jejuni PglD acetyltransferase; purified PglD enzyme, DTNB colorimetric CoA detection; inhibition, % at 12.5 µM; 360,000 tested, 0.098% active; in the data active = inhibition above about 16%, passing the limit was not always enough
# The depositor's hits bear a star; . = not tested or not shown. In the library only some 2.8% were active in any assay of this set; here they are far more common.
SMILES,dFosB act,SIRT5 block,FGF22 binding,PvdQ inh,CDK5 inh,PglD DTNB
CN1C(=O)c2cc(NC(=O)Nc3ccccc3Cl)ccc2OC[C@H]2O[C@H](CC(=O)O)CC[C@@H]21,.,.,0,.,.,0
COc1ccc(NC(=S)Nc2cccc(Cl)c2)cc1OC,-10,112*,0,-10,-1,4
Cc1ccc(C)c(NC(=O)CSc2sc3c(O)cc(=O)[nH]c3c2C#N)c1,6,4,-1,2,-1,12
C[C@@H]1CCCCO[C@H](CN(C)Cc2ccc(C(F)(F)F)cc2)[C@H](C)CN([C@H](C)CO)C(=O)c2cc(NC(=O)c3ccncc3)ccc2O1,.,20*,1,.,.,-4
CCOC(=O)c1sc(NC(=O)CSc2nnnn2-c2ccc(C)cc2C)nc1C,14,.,.,-13,1,4
Nc1[nH]ncc1-c1ccccc1,-4,0,44*,-5,1,.
C[C@H]1CN([C@@H](C)CO)C(=O)CCCn2cc(nn2)CO[C@@H]1CN(C)C,.,-1,0,.,.,2
O=C(Nc1cc(F)ccc1F)N1CC(=O)N2[C@H](C1)[C@H](c1ccc(C#CC3CCCC3)cc1)[C@@H]2CO,.,9,0,.,.,.
O=C(Cn1cnc([N+](=O)[O-])n1)N/N=C/c1ccc2ccccc2c1,7,0,44*,-5,-1,.
Cc1ccc(S(=O)(=O)N[C@@H]2CC[C@H](CCNC(=O)Nc3ccc(Cl)cc3)O[C@@H]2CO)cc1,.,-3,0,.,.,2
O=C(NCCCO)c1ccc2nc(-c3ccco3)c(-c3ccco3)nc2c1,-12,15*,43*,11,0,.
C[C@H](O)C#Cc1cnc2c(c1)C(=O)N([C@@H](C)CO)C[C@H](C)[C@H](CN(C)C(=O)c1ccncc1)O2,.,-4,0,.,.,4
CCC(=O)N(C)C[C@@H]1Oc2cc(C3=CCCC3)ccc2S(=O)(=O)N([C@H](C)CO)C[C@H]1C,.,5,0,.,.,-1
CN(C)c1nc(N(C)C)nc(N2CCCCC2)n1,-2,.,.,17,-1,0
Cc1ccc(Cc2c(-c3ccc(F)cc3)nc3cc(C)ccn23)cc1,.,15*,0,.,.,1
O=C(O)c1ccccc1C(=O)N1N=C2/C(=C/c3cccc([N+](=O)[O-])c3)CCCC2C1c1cccc([N+](=O)[O-])c1 (stereo not drawn),-8,24*,2.3*,-4,-1,.
C/C=C/c1cnc2c(c1)C(=O)N([C@@H](C)CO)C[C@@H](C)[C@@H](CN(C)C(=O)CN1CCOCC1)O2,.,6,0,.,.,-2
CCNC(=O)N(C)C[C@H]1N[C@@](C)(C(=O)OC)[C@H]2C(=O)N(C)C(=O)[C@@H]12,-11,-6,0,-14,-2,-1
O=C(C[C@H]1CC[C@@H]2[C@H](COC[C@@H](O)CN2C(=O)c2ccncc2)O1)NC1Cc2ccccc2C1,.,-4,0,.,.,2
COC(=O)C[C@@H]1C[C@H]2c3cc(NC(=O)CC4CC4)ccc3O[C@H]2[C@H](CO)O1,.,5,0,.,.,-2
Cc1cc(C)nc(N2CCCC(C(=O)Nc3ccc4c(c3)OCO4)C2)n1 (stereo not drawn),0,.,.,-6,-1,.
O=C(CCc1ccccc1)OCC(=O)c1ccc(Br)cc1,-5,2,43*,1,1,.
C[C@H](CO)N1C[C@H](C)[C@@H](CN(C)S(=O)(=O)c2ccccc2)Oc2ccc(NC(=O)CCCCCC(=O)Nc3ccccc3N)cc2C1=O,.,19*,0,.,.,.
Cc1ccsc1/C=C1/NC(=O)N(Cc2ccc(F)cc2)C1=O,0,1,43*,-19,-3,.
CCOc1ccc(/C=C2/SC(=S)N(C(C(=O)O)c3ccccc3)C2=O)cc1OCC (stereo not drawn),-7,10,7.5*,-5,1,.
SMILES,dFosB act,SIRT5 block,FGF22 binding,PvdQ inh,CDK5 inh,PglD DTNB
C[C@@H]1CCCCO[C@@H](CN(C)S(=O)(=O)c2ccc(Cl)cc2)[C@H](C)CN([C@H](C)CO)C(=O)c2cc(NC(=O)CCC(F)(F)F)ccc2O1,.,6,-1,.,.,-5
COc1ccc(Nc2nc(NCCCN3CCOCC3)nc(N)c2[N+](=O)[O-])cc1,9,0,0,4,1,.
CNC[C@H]1OCCCC[C@@H](C)Oc2ccc(N(C)C)cc2C(=O)N([C@H](C)CO)C[C@H]1C,.,15*,0,.,.,0
C[C@H]1CN([C@@H](C)CO)C(=O)c2cccc(NS(C)(=O)=O)c2O[C@H]1CN(C)Cc1ccccc1,.,15*,0,.,.,0
Cn1cccc1C(=O)NC(=O)COC(=O)CNS(=O)(=O)c1ccc(Br)cc1,5,.,.,1,2,2
Cc1cc(SCC(=O)NCCCN2CCCC2=O)nc2ccccc12,-9,-2,0,-6,0,5
Cn1c(=O)c2c(nc(NCCNC(=O)c3ccco3)n2Cc2ccc(F)cc2)n(C)c1=O,2,-2,1.8*,11,0,5
Cc1ccc(S(=O)(=O)Nc2ccc3c(c2)C(=O)N([C@@H](C)CO)C[C@@H](C)[C@H](CN(C)S(=O)(=O)c2ccccc2)OCCCC[C@@H](C)O3)cc1,.,9,.,.,.,-2
O=S(=O)(Nc1nc2ccccc2nc1OCC(F)(F)F)c1cccs1,-3,-3,45*,-5,1,2
C[C@H](CO)N1C[C@H](C)[C@H](CN(C)C(=O)Nc2ccccc2)Oc2ccc(NC(=O)CCCCCC(=O)Nc3ccccc3N)cc2CC1=O,.,1,0,.,.,0
O=c1cnnc(N/N=C/c2c[nH]c3ccccc23)[nH]1,-5,-1,43*,-10,-6,1
C[C@@H]1CCCCO[C@@H](CN(C)C(=O)CCC(F)(F)F)[C@@H](C)CN([C@H](C)CO)C(=O)c2cc(NS(C)(=O)=O)ccc2O1,.,-3,0,.,.,-2
C[C@@H]1CN([C@@H](C)CO)S(=O)(=O)c2ccc(C#Cc3ccc(F)cc3)cc2O[C@@H]1CN(C)C(=O)c1ccccn1,.,2,0,.,.,1
C[C@@H]1CN([C@@H](C)CO)C(=O)c2cc(NS(=O)(=O)c3ccc(F)cc3)ccc2O[C@@H](C)CCCCO[C@H]1CN(C)Cc1ccc(C(F)(F)F)cc1,.,28*,0,.,.,3
CCOc1ccc(NC(=S)NN2C(C)CCCC2C)cc1 (stereo not drawn),0,.,.,-12,0,2
CCOC(=O)N1CCC(N2CCCC(CO)(Cc3cccc(OC)c3)C2)CC1 (stereo not drawn),5,0,43*,-15,-2,.
C[C@@H]1CN([C@@H](C)CO)C(=O)c2cc(NS(=O)(=O)c3cn(C)cn3)ccc2O[C@@H](C)CCCCO[C@@H]1CN(C)C(=O)CCCN(C)C,.,7,-1,.,.,0
CC(=O)NS(=O)(=O)c1ccc(NC(=S)NC(=O)Cc2ccccc2)cc1,5,-4,43*,0,-1,0
COc1cc(NC(=O)Cc2c(C(=O)O)n(C)c3ccccc23)cc(OC)c1OC,-3,0,43*,-7,-1,0
O=C(Cc1ccc(F)cc1)Nc1nc(-c2ccc(F)c(F)c2)cs1,-4,16*,0,-16,-1,4

# Bioassay records deposited in PubChem BioAssay by Broad Institute.
